Results from PubChem BioAssay AID1159580 (chemical genetic matrix, 2015).
“And” between values parts separate entries of the source, which are not always exact repeats. Equal entries are not always repeated. The campaign covered roughly 5,500 compounds. About 2,000 (36%) were called active. Inconclusive results (about 18%) are left out. No stated cut-off is given here; in the data, active means normalized growth mostly below about 0.91 (no sharp cut-off); inconclusive means no clear call, values can overlap the other calls; inactive means mostly above about 0.92. This is one part of the list.

Assay: chemical genetic growth profiling, strain panel (AID 1159580);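 further: tested at 20 µM; growth read once vehicle control cultures reached saturation at 30 °C; 1 = growth at the plate median or of vehicle wells; lower values mean less growth of the strain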
Conditions: S. cerevisiae deletion strains, growth OD
[1] = locus YMR263W, strain SAP30, hits give low values
[2] = locus YPL241C, strain CIN2, hits give low values

Measured: normalized growth

c1ccc2c(c1)sc1ccccc12
inactive: locus YAL021C, strain ccr4, hits give low values 1.02 | locus YBR021W, strain FUR4, hits give low values 1.03 | locus YBR171W, strain sec66, hits give low values 0.912 | locus YBR229C, strain ROT2, hits give low values 1 | locus YBR279W, strain paf1, hits give low values 0.952 | locus YCL029C, strain bik1, hits give low values 0.973 | locus YDL035C, strain GPR1, hits give low values 0.99 | locus YDL040C, strain nat1, hits give low values 0.942 | locus YDL074C, strain BRE1, hits give low values 0.97 | locus YDL101C, strain DUN1, hits give low values 0.96 | locus YDL134C, strain PPH21, hits give low values 0.938 | locus YDL185W, strain tfp1, hits give low values 0.986 | locus YDL192W, strain arf1, hits give low values 0.959 | locus YDR069C, strain doa4, hits give low values 1.02 | locus YDR101C, strain arx1, hits give low values 0.955 | locus YDR159W, strain sac3, hits give low values 0.869 | locus YDR162C, strain NBP2, hits give low values 0.883 | locus YDR195W, strain ref2 1.09 | locus YDR388W, hits give low values 0.971 | locus YDR502C, strain sam2, hits give low values 0.928 | locus YEL037C, strain rad23, hits give low values 0.933 | locus YEL061C, strain CIN8, hits give low values 0.991 | locus YER016W, strain bim1, hits give low values 0.957 | locus YER110C, hits give low values 0.97 | locus YER155C, strain BEM2, hits give low values 0.946 | locus YER167W, strain BCK2, hits give low values 0.96 | locus YFR010W, strain ubp6, hits give low values 0.976 | locus YGL078C, strain dbp3, hits give low values 0.973 | locus YGL086W, strain mad1, hits give low values 0.941 | locus YGL167C, strain pmr1, hits give low values 0.937 | locus YGL248W, strain PDE1, hits give low values 0.898 | locus YGR135W, strain pre9, hits give low values 0.929 | locus YGR229C, strain SMI1, hits give low values 0.917 | locus YGR252W, strain gcn5, hits give low values 1.02 | locus YHR027C, strain rpn1, hits give low values 0.922 | locus YHR030C, strain SLT2, hits give low values 0.978 and 0.997 | locus YHR079C, strain IRE1 (second series), hits give low values 0.957 | locus YHR079C, strain IRE1, hits give low values 0.996 | locus YHR094C, strain hxt1, hits give low values 0.972 | locus YHR129C, strain ARP1, hits give low values 0.981 | locus YHR200W, strain rpn10, hits give low values 0.97 | locus YIL066C, strain RNR3, hits give low values 0.994 | locus YIL073C, strain SPO22, hits give low values 0.951 | locus YIL125W, strain kgd1, hits give low values 0.962 | locus YIR030C, strain dcg1, hits give low values 0.957 | locus YJL095W, strain BCK1, hits give low values 0.834 and 1.01 | locus YJL115W, strain asf1, hits give low values 0.921 | locus YJL134W, strain LCB3, hits give low values 0.995 | locus YJL154C, strain vps35, hits give low values 0.924 | locus YJL168C, strain set2, hits give low values 0.97 | locus YJL187C, strain SWE1 (second series), hits give low values 0.957 | locus YJR043C, strain POL32, hits give low values 0.99 | locus YJR066W, strain TOR1, hits give low values 0.974 | locus YKL009W, strain mrt4, hits give low values 0.966 | locus YKL068W, hits give low values 0.973 | locus YKL085W, strain MDH1 (second series), hits give low values 0.971 | locus YKL085W, strain MDH1, hits give low values 0.971 | locus YLL041C, strain sdh2, hits give low values 0.935 | locus YLR039C, strain RIC1, hits give low values 0.735 | locus YLR058C, strain SHM2, hits give low values 0.968 | locus YLR102C, strain apc9, hits give low values 0.974 | locus YLR113W, strain HOG1, hits give low values 1.02 | locus YLR262C, strain YPT6, hits give low values 0.656 | locus YLR268W, strain sec22, hits give low values 0.897 | locus YLR330W, strain CHS5, hits give low values 0.95 | locus YLR342W, strain FKS1 (second series), hits give low values 1.03 | locus YLR342W, strain FKS1, hits give low values 0.959 | locus YLR357W, strain rsc2, hits give low values 0.909 | locus YLR370C, strain arc18, hits give low values 0.929 | locus YLR384C, strain iki3, hits give low values 0.939 | locus YML016C, strain PPZ1, hits give low values 0.988 | locus YML124C, strain tub3, hits give low values 0.971 | locus YMR078C, strain ctf18, hits give low values 0.967 | locus YMR231W, strain pep5, hits give low values 0.967 | [1] 0.954 | locus YMR307W, strain GAS1, hits give low values 0.869 | locus YNL067W, strain RPL9B, hits give low values 0.955 | locus YNL128W, strain TEP1, hits give low values 0.965 | locus YNL183C, strain NPR1, hits give low values 0.96 | locus YNL209W, strain ssb2, hits give low values 0.948 | locus YNL233W, strain BNI4, hits give low values 0.873 | locus YNL250W, strain rad50, hits give low values 0.974 | locus YNL271C, strain bni1, hits give low values 0.95 | locus YNL298W, strain CLA4, hits give low values 0.929 | locus YNR052C, strain pop2, hits give low values 0.991 | locus YOL012C, strain htz1 0.804 | locus YOL147C, strain pex11, hits give low values 0.953 | locus YOR061W, strain CKA2, hits give low values 0.994 | locus YOR069W, strain VPS5, hits give low values 0.996 | locus YOR070C, strain gyp1, hits give low values 0.937 | locus YOR080W, strain dia2, hits give low values 0.948 | locus YOR136W, strain idh2, hits give low values 0.951 | locus YOR144C, strain elg1, hits give low values 0.972 | locus YOR231W, strain MKK1, hits give low values 1.03 | locus YOR270C, strain vph1, hits give low values 1.02 | locus YOR290C, strain snf2, hits give low values 0.891 | locus YOR316C, strain cot1, hits give low values 0.966 | locus YPL240C, strain hsp82, hits give low values 0.934 | [2] 0.999 | locus YPL256C, strain CLN2, hits give low values 0.984 | locus YPR119W, strain clb2, hits give low values 0.965 | locus YPR141C, strain kar3, hits give low values 0.959 | locus YPR163C, strain tif3, hits give low values 0.983 | locus YPR167C, strain met16, hits give low values 0.972
active: locus YAL013W, strain DEP1, hits give low values 0.807 | locus YAL026C, strain drs2, hits give low values 0.832 | locus YAL030W, strain snc1, hits give low values 0.851 | locus YBL061C, strain skt5, hits give low values 0.811 | locus YBR009C, strain hhf1, hits give low values 0.734 | locus YBR023C, strain chs3, hits give low values 0.867 | locus YBR231C, strain swc5, hits give low values 0.86 | locus YCL011C, strain gbp2, hits give low values 0.815 | locus YCL016C, strain dcc1, hits give low values 0.877 | locus YCL069W, strain vba3, hits give low values 0.778 | locus YCR088W, strain abp1, hits give low values 0.905 | locus YDL005C, strain med2, hits give low values 0.906 | locus YDR001C, strain nth1, hits give low values 0.894 | locus YDR137W, strain rgp1, hits give low values 0.427 | locus YDR297W, strain sur2, hits give low values 0.842 | locus YDR318W, strain mcm21, hits give low values 0.912 | locus YDR334W, strain swr1, hits give low values 0.871 | locus YDR335W, strain msn5, hits give low values 0.781 | locus YDR392W, strain spt3, hits give low values 0.588 | locus YEL003W, strain gim4, hits give low values 0.572 | locus YEL061C, strain CIN8 (second series), hits give low values 0.8 | locus YER015W, strain faa2, hits give low values 0.765 | locus YER111C, strain swi4, hits give low values 0.823 | locus YER155C, strain BEM2 (second series), hits give low values 0.223 | locus YGL173C, strain kem1, hits give low values 0.827 | locus YGL227W, strain vid30, hits give low values 0.809 | locus YGL240W, strain doc1, hits give low values 0.778 | locus YGL253W, strain hxk2, hits give low values 0.854 | locus YHR013C, strain ard1, hits give low values 1.25 [resistant] | locus YHR142W, strain chs7, hits give low values 0.597 | locus YJL092W, strain hpr5, hits give low values 0.841 | locus YJL095W, strain BCK1 (second series), hits give low values 0.834 | locus YJL129C, strain trk1, hits give low values 0.802 | locus YJL164C, strain tpk1, hits give low values 0.802 | locus YJL166W, strain qcr8, hits give low values 0.652 | locus YJL187C, strain SWE1, hits give low values 0.882 | locus YKL160W, strain elf1, hits give low values 0.845 | locus YKR001C, strain vps1, hits give low values 0.812 | locus YKR026C, strain gcn3, hits give low values 0.835 | locus YKR091W, strain srl3, hits give low values 0.924 | locus YLL001W, strain dnm1, hits give low values 0.768 | locus YLL026W, hits give low values 0.814 | locus YLR027C, strain aat2, hits give low values 0.757 | locus YLR221C, strain rsa3, hits give low values 0.779 | locus YLR258W, strain gsy2, hits give low values 0.891 | locus YLR262C, strain YPT6 (second series), hits give low values 0.315 | locus YLR320W, strain mms22, hits give low values 0.662 | locus YLR371W, strain rom2, hits give low values 0.854 | locus YLR418C, strain cdc73, hits give low values 0.785 | locus YML032C, strain rad52, hits give low values 0.9 | locus YML120C, strain ndi1, hits give low values 0.749 | locus YMR058W, strain fet3, hits give low values 0.774 | locus YMR125W, strain sto1, hits give low values 0.844 | locus YMR129W, hits give low values 0.909 | locus YMR205C, strain PFK2, hits give low values 0.737 | locus YMR223W, strain ubp8, hits give low values 0.86 | locus YNL071W, strain lat1, hits give low values 0.613 | locus YNL153C, strain GIM3, hits give low values 0.728 | locus YNL248C, strain rpa49, hits give low values 0.748 | locus YNL307C, strain MCK1, hits give low values 0.849 | locus YNL322C, strain KRE1 (second series), hits give low values 0.894 | locus YNR049C, strain mso1, hits give low values 0.915 | locus YOR001W, strain rrp6, hits give low values 0.714 | locus YOR083W, strain WHI5, hits give low values 0.812 | locus YOR106W, strain vam3, hits give low values 0.727 | locus YOR184W, strain ser1, hits give low values 0.676 | locus YOR265W, strain rbl2, hits give low values 0.873 | locus YPL051W, strain arl3, hits give low values 0.776 | locus YPL078C, strain atp4, hits give low values 0.691 | locus YPL106C, strain sse1, hits give low values 0.778 | strain wtn01, hits give low values 0.893

Cc1sc2ccccc2c1CC1=NCCN1
inactive: locus YAL040C, strain CLN3, hits give low values 0.972 | locus YCL061C, strain MRC1 (second series), hits give low values 0.993 | locus YDR150W, strain NUM1, hits give low values 0.995 | locus YER002W, strain NOP16, hits give low values 0.988 | locus YGR078C, strain PAC10, hits give low values 1 | locus YJR075W, strain HOC1, hits give low values 1.01 | [1] 1 | locus YNL175C, strain NOP13, hits give low values 1.03 | locus YNL197C, strain WHI3, hits give low values 1 | locus YNL224C, strain SQS1, hits give low values 1 | locus YOR083W, strain WHI5 (second series), hits give low values 0.982 | [2] 1
